Screening data deposited in PubChem BioAssay by National Center for Advancing Translational Sciences (NCATS).
HEK293 cAMP cs – qHTS Assay for Agonists of the Thyroid Stimulating Hormone Receptor: Activators of Intracellular cAMP Concentrations in Parental HEK 293 | parental HEK293 CNG cAMP sensor, membrane potential fluorescence | Potency, µM (series often up to 57.1 µM), usual class: activators | AID 938, 2007 | 73,000 tested, 2.5% active; also: nearly all actives have a fitted effect of over 55% in size
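Counterscreen for endogenous-receptor signalling: CNG-channel HEK 293 cells report cAMP rise by membrane depolarization. After 60 min dye equilibration with 100 uM RO 20-1724, compounds incubated 30 min before bottom-read fluorescence at 590 nm.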
Epigenetic mod – qHTS Assay for Epigenetic Modulators. Potency, µM (highest dose often 46.1 µM). mouse C127i GFP locus derepression, cytometry, 30 h. AID 597, 2007. 68,000 tested, 0.09% active
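Read-out is the number of GFP-positive cells, scored as fluorescent objects 20 to 120 um wide, reflecting derepression of a silenced CMV-GFP reporter in murine C127i cells after 30 h compound exposure at 37 C.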
ERK AVP block – qHTS Assay for Inhibitors of the ERK Signaling Pathway using a Homogeneous Screening Assay; HEK293-V1b, vasopressin-stimulated pERK AlphaScreen; Potency, µM (titrated, usually from 57.5 µM), most hits filed as inhibitors; 72,000 tested, 0.99% active; also: nearly all actives have a fitted effect of over 55% in size
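HEK293 cells stably expressing V1b receptor, seeded overnight in 1% FBS, were treated with compounds for 30 min at 37C, then stimulated 5 min with 25 nM vasopressin; phospho-ERK read by AlphaScreen SureFire after lysis.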
UbGFP stabilizer – Ubiquitin-GFP Assay | Potency, µM (highest dose often 45.9 µM), most hits filed as activators | 67,000 tested, under 10 active | Ubiquitin-GFP reporter cells, proteasome inhibition, GFP fluorescence; response scale: untreated = 0%, 10 µM MG-132 = 100% | AID 526, 2006; active = well fitted activation curve with a large enough effect, not every such curve was filed as active; inconclusive = small, poorly fitted or top-dose-only effect, or another doubt; inactive = no such curve, though single readings can be large or run the other way
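U2OS Ub(G76V)-GFP reporter; O/N plating, 0.5% FBS; cpd 46 uM–2.9 nM, 4 h, 37 °C; GFP+ cell count, 488/515 nm; norm. to basal vs 10 uM MG-132; CRC fit.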
HBB splice mod – qHTS Assay for Modulators of Hemoglobin Beta Chain Splicing. HBB splicing reporter cell assay, activation; EGFP reporter with mutant IVS2-654 intron; response scale: normalised to 500 nM splice-correcting PNA. Potency, µM (highest dose often 46.1 µM), actives largely listed as activators. 65,000 tested, 0.06% active. AID 925, 2007
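Compounds were applied for 2 days to HeLa EGFP-654 cells, 500/well in Optimem with 2% FCS. The reporter's EGFP is disrupted by mis-splicing of beta-globin intron IVS2-654. Readout: summed well GFP fluorescence from 488 nm laser scanning; reference was 500 nM antisense […] 654 PNA.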
TSHR ag – qHTS Assay for Agonists of the Thyroid Stimulating Hormone Receptor. HEK293-CNG-TSHR cells (CNG channel as cAMP sensor), membrane potential dye, cAMP. Potency, µM (titrated, usually from 57.1 µM), most hits filed as activators. 73,000 tested, 0.48% active; active = well fitted activation curve with a large enough effect in the main read-out, with a control signal flat, not every such curve was filed as active; inconclusive = small, poorly fitted or top-dose-only effect, or a change in a side signal; inactive = no such curve, though single readings can be large or run the other way; reference of the percent scale not stated here;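 also: the control signal comes from parental cells without the receptor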
Target sequence (P16473 whole entry, looked up): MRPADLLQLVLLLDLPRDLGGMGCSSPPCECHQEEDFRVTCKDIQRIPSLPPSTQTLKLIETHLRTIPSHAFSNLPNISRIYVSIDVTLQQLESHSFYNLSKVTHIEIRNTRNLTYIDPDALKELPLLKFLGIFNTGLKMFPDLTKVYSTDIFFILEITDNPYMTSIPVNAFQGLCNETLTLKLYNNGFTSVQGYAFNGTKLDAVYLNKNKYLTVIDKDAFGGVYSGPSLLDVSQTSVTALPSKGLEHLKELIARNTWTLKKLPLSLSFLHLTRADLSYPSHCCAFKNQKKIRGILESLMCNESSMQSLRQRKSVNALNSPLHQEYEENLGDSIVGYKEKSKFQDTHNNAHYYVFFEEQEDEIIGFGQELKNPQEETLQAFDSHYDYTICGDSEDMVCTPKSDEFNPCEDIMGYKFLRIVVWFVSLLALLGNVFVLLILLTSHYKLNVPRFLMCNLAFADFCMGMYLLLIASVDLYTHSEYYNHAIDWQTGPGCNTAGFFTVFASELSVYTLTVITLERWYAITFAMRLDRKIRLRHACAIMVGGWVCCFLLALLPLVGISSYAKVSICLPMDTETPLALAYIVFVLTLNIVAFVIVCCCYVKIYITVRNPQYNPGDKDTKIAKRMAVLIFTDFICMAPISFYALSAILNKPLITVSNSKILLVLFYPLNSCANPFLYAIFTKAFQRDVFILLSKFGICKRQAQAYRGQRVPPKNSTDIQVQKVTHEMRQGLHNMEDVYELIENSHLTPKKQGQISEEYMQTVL
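HEK 293 cells stably expressing TSHR and a modified CNG channel, with CNG-only parental cells as counterscreen, were preloaded 60 min at room temperature with membrane potential dye containing 100 uM RO 20-1724. Compound exposure was 30 min, and depolarization was read as fluorescence at 590 nm.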
A number is an active result; – = inactive; ? = inconclusive; · = no result given; [ ] = another dose, or the depositor's remark. This is a sample that favours compounds with a hit; in the whole collection about 3.8% have one here. Unless noted, calls follow the shape of the dose curve; as a rule, active = well fitted curve in the direction sought with a large enough effect; inconclusive = small, poorly fitted or top-dose-only effect, or another doubt; inactive = no such curve, though single readings can be large; an effect the other way counts as inactive or inconclusive.

SMILES	HEK293 cAMP cs	Epigenetic mod	ERK AVP block	UbGFP stabilizer	HBB splice mod	TSHR ag
CC(C)[C@@H](C(=O)O)N1C(=O)c2ccccc2C1=O	–[11.4 µM]	–[9.22 µM]	–[11.5 µM]	–[9.17 µM]	–[9.22 µM]	–[11.4 µM]
COc1ccc(Oc2ncc3ncc(=O)n(C[C@H]4CCCO4)c3n2)cc1	–	–[9.22 µM]	–	–	–	–
COc1ccccc1C(c1nnnn1CCc1ccccc1)N1CCN(c2ccccc2)CC1 (stereo not given)	?	–	–	–	–	?
CNC(=O)[C@H]1O[C@H](n2cnc3c(NCc4cccc(I)c4)nc(Cl)nc32)[C@@H](O)[C@@H]1O	–	–	16µM	–	·	–
Cc1cc(C)n(-c2nc(NCC3CCCO3)c3c4c(sc3n2)COC(C)(C)C4)n1 (stereo not given)	25µM	–	?	·	–[0.369 µM]	?
OC[C@@H]1O[C@@H](n2cnc3c(NCc4ccco4)ncnc32)[C@H](O)[C@H]1O	–	–[9.22 µM]	·	–	·	–
Cc1ccc(S(=O)(=O)N2Cc3ccccc3CC2C(=O)Nc2cc(C)on2)cc1 (stereo not given)	–	–	–	–	–	25µM
CN(C)Cc1ccccc1-c1nc(N(C)C)c2ccccc2n1	10µM	–[9.22 µM]	–	–	–	?
N#Cc1cccc(-c2nc(NCCN3CCOCC3)c3ccccc3n2)c1	–	–[9.22 µM]	?	–	–	–
O=C1C(Cl)=C(Sc2nnc3c4ccccc4c4ccccc4c3n2)C(=O)c2ccccc21	–[11.4 µM]	–[9.22 µM]	–[11.5 µM]	–[9.17 µM]	–[9.22 µM]	–[11.4 µM]
COc1cc(C2NC(=O)NC(c3ccccc3)=C2C(C)=O)ccc1OCC(=O)O (stereo not given)	32µM	–	–	–	–	?
O=C(Nc1cccc2cccnc12)c1ccc(Br)o1	?	–	–	–	–	?
CCN(CC)S(=O)(=O)c1ccc(NC2CCCc3ccccc32)nc1 (stereo not given)	25µM	–	–	–	–	?
CN1CCN(c2ccnc(-c3ccccc3C(F)(F)F)n2)CC1	32µM	–[9.22 µM]	–	–	–	?
CCC(C)(C)n1nnnc1C(C(C)C)N1CCSCC1 (stereo not given)	6.3µM	–	–	–	·	?
COc1ccc2[nH]c(=O)c(CN(CC3CCCO3)C(=O)Nc3ccc(F)cc3)cc2c1 (stereo not given)	–	–	13µM	–	–	–
CC(NC(=O)CSc1n[nH]c(=O)n1C1CC1)C12CC3CC(CC(C3)C1)C2 (stereo not given)	–	–	–	–	–	–
Cc1cc(C)c(C)c(OCC(=O)NCc2nc(-c3ccccc3)no2)c1	?	–	–	–	–	?
CC(C)c1nc(-c2c(N)n(C)c(=O)n(C)c2=O)sc1C(=O)C(C)(C)C	16µM	–	?	–	–	?
Cc1nn(-c2ccccc2)c2sc(C(=O)N(CC(=O)NC(C)(C)C)Cc3ccco3)cc12	16µM	–	–	–	·	?
Cc1cc(C)nc(-n2nc(C)cc2NC(=O)CN2CCc3ccccc3C2)n1	25µM	–	–	–	–	?
O=C1c2ccccc2NC2CCCCC12 (stereo not given)	5µM	–	–	–	–	?
Cc1ccccc1CNc1ncnc2c1ncn2[C@@H]1O[C@@H](CO)[C@H](O)[C@@H]1O	7.9µM	–	–	–	–	?
NC(=O)CN1CCN(C(=O)NC2CCCCC2)CC1	25.1µM	·	–	–	–	?
C=C(N(C)C)[C@]1(C)C[C@H]1[C@H](NC(=O)CNC(=O)OCc1ccccc1)c1ccccc1	16µM	·	–	·	–	?
SMILES	HEK293 cAMP cs	Epigenetic mod	ERK AVP block	UbGFP stabilizer	HBB splice mod	TSHR ag
CNC(=O)C1(C)C=CCN1C(=O)OC (stereo not given)	–	·	?	·	–	–
CCC(CCC(C)C1CCC2C3CCC4CC(O)CC[C@@]4(C)C3CC[C@@]12C)C(C)C (stereo not given in full)	·	·	–	·	·	·
CCOC(=O)C1=C(c2ccccc2)NC(=O)NC1c1ccc(OCC#N)c(OC)c1 (stereo not given)	–	–	–	–	·	–
COc1ccc(Cl)cc1NS(=O)(=O)c1ccc(S(=O)(=O)N2CCCC2)cc1	–	–	25µM	–	–	–
O=C1C(Cl)=C(NC2CCc3ccccc32)C(=O)c2ncccc21 (stereo not given)	–	·	?	·	–	?
C=C1C2=CC(=O)OC(c3ccoc3)[C@]2(C)CCC1[C@]1(C)C=CC(=O)C(C)(C)C1CC(=O)OC (stereo not given in full)	·	·	–	·	·	·
Cc1nc(N2CCOCC2)c2nc(-c3ccccc3)n(CC3CCN(C)CC3)c2n1	–	·	–	–	–	–
Cc1cc(C)n(-c2nnc(C)n2/N=C/c2ccccc2OCc2ccccc2Cl)n1	1.3µM	–	?	–[9.17 µM]	–[0.0738 µM]	?
CC(=O)O[C@H]1CC[C@@]2(C)C(=CC[C@@H]3[C@H]4CC[C@@H]([C@H](C)C(=O)O)[C@]4(C)CC[C@H]32)C1	–[11.4 µM]	–[9.22 µM]	–[11.5 µM]	–[9.17 µM]	–[9.22 µM]	–[11.4 µM]
O=C(Nc1nc(-c2ccc(S(=O)(=O)N3CCCCCC3)cc2)cs1)c1cccs1	–	–	?	–	–	–
CS(=O)(=O)Nc1cccc(-c2nc(Nc3ccc(F)cc3)c3ccccc3n2)c1	–	–[9.22 µM]	?	–	–	25µM
